Compound activity from PubChem.
NALP1 yeast inh = inhibitors of NALP1 inflammasome in yeast. S. cerevisiae NALP1/ASC/caspase-1 growth, X-gal OD620, 72 h. inhibition, % at 10 µM. 0.61% of 280,000 active. AID 2071; in the data active = inhibition mostly above about 24%, no sharp cut-off; inactive = mostly below about 32%
V-ATPase pH = yeast V-ATPase proton transport regulation by pHLuorin; 0.37% of 350,000 active; S. cerevisiae, pHLuorin cytosolic pH fluorescence; AID 504577; response, % at 10 µM; in the data active = response mostly above about 7.3%, no sharp cut-off; inactive = mostly below about 5.4%; note: actives read high
TIM10 inh = growth inhibitors of TIM10 yeast strain | S. cerevisiae TIM10 strain growth, BacTiter-Glo luminescence, 24 h | inhibition, % at 10 µM | 1.4% of 330,000 active | AID 463195;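 active = inhibition of 40% or more at the single tested concentration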;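 note: wild-type TIM10 isogenic control strain grown at permissive 25 °C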
tim23-1 inh = growth inhibitors of tim23-1 mutant yeast; S. cerevisiae tim23-1 growth, BacTiter-Glo luminescence, 24 h; 1.3% of 330,000 active; inhibition, % at 20 µM;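 active = growth inhibition of the mutant yeast at or above 50%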;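 note: temperature-sensitive mutant grown at 25 °C; plate controls were DMSO-treated mutant yeast for no effect and medium wells lacking yeast for full effect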
tim10-1 inh = inhibits growth of tim10-1 mutant yeast | 2.2% of 330,000 active | inhibition, % at 20 µM | S. cerevisiae tim10-1 ts strain growth, BacTiter-Glo, 24 h;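 active = inhibition of at least 40%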;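 note: mutant grown at 25 °C; 0% = DMSO wells with yeast and 100% = wells holding no yeast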
NALP3 yeast inh = inhibitors of NALP3 inflammasome in yeast. inhibition, % at 10 µM. AID 2825. Yeast reconstituted NLRP3/ASC/caspase-1, beta-gal luminescence, 24 h. 0.39% of 330,000 active;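 active = inhibition of 50% or more; inactive = inhibition below 50%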;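 note: plate controls were induced DMSO wells for no effect and uninduced yeast grown without galactose for full effect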
The depositor's hits bear a star; nt = not tested or not shown; ! = repeats disagree. Rows were chosen to be rich in hits. Some 4.2% of all compounds tested hit in one or more screens of this group.

SMILES	NALP1 yeast inh	V-ATPase pH	TIM10 inh	tim23-1 inh	tim10-1 inh	NALP3 yeast inh
O=C(NCCCN1CCN(CCCNC(=O)c2ccc3c(c2)OCO3)CC1)c1ccc2c(c1)OCO2	28*	0	-13	6	0	5
Cn1c(O)c(N=NC(=O)c2ccco2)c2ccccc21	36*	2	-2	-2	10	18
CCS(=O)(=O)N1Cc2ccccc2CC1C(=O)Nc1nc(C)cs1 (configuration not stated)	-2	0	20	7	14	9
CO[C@H]1C[C@@H]2CC[C@@H](C)[C@@](O)(O2)C(=O)C(=O)N2CCCC[C@H]2C(=O)O[C@H]([C@H](C)C[C@@H]2CC[C@@H](O)[C@H](OC)C2)CC(=O)[C@H](C)C=C(C)[C@@H](O)[C@@H](OC)C(=O)[C@H](C)C[C@H](C)C=CC=CC=C1C	66*	nt	nt	nt	nt	nt
Cc1ccc([N+](=O)[O-])cc1NC(=O)C(Sc1ccccc1)c1ccccc1 (configuration not stated)	3	-2	12	11	22	18
COc1ccc(/C=N/NC(=O)CC(=O)NCc2cccnc2)cc1	23*	-1	-10	-5	6	-1
CN1CCN(c2ccc(CNS(=O)(=O)Cc3ccc(Cl)cc3)cc2)CC1	21*	2	3	8	3	4
COc1cccc(NCc2cc(=O)oc3cc(C)c(C(C)C)cc23)c1	8	-1	13	30	36	-3
CCCCNC(=O)c1cn(C)c2ccc(S(=O)(=O)N3CC(C)CC(C)C3)cc2c1=O (configuration not stated)	9	-7	8	6	-19	3
COc1ccc(N2C(=O)CC(N3CCCCC3)C2=O)cc1 (configuration not stated)	-3	-1	-4	25	10	22
CCCC(O)(c1ccc(Cl)cc1)C(CN1CCOCC1)c1ccccc1 (configuration not stated)	-7	2	9	32	29	-8
O=S(=O)(Nc1ncccn1)c1ccc(-n2cnnn2)cc1	20	9.5*	5	0	-2	15
C=CCc1cccc(Cl)c1OCCCNC1CCCC1	27	-1	-25	0	-7	26
Cc1ccc(-c2nc(Nc3ccc(N4CCOCC4)cc3)c3ccccc3n2)cc1	0	0	22	47	31	35
CSCCC(NS(=O)(=O)c1ccc(Cl)cc1)C(=O)OCC(=O)N(C(C)C)C(C)C (configuration not stated)	35*	-1	28	8	11	3
O=C(CC1NCCNC1=O)Nc1ccc([N+](=O)[O-])cc1 (configuration not stated)	32*	3	-16	6	-8	15
Cn1cnc([N+](=O)[O-])c1S(=O)(=O)c1cccc(Cl)c1	66*	-2	18	29	15	-28
O=C(CSc1ncn[nH]1)NCc1ccccc1	28*	0	2	-5	12	7
Cc1ccc(-n2nnnc2SCC(=O)c2c(N)n(C3CC3)c(=O)[nH]c2=O)cc1	nt	748*	-30	-3	-20	20
CC(C)(C)c1cc(C(=O)NCCN2CCCC2)cc(C(C)(C)C)c1	108*	nt	15	-4	3	16
CCN(CC)S(=O)(=O)c1cccc(C(=O)OCC(=O)c2ccc3c(c2)OCCO3)c1	40	1	10	30	33	21
Cc1cc(NC2CCCCC2)nc(-c2ccccc2O)n1	-14	1	27	28	37	5
O=C(O)c1ccc(-n2ncc(Cl)c(Cl)c2=O)cc1	nt	4	nt	nt	nt	nt
CCC1=NN2C(=N)/C(=C\c3cccn3-c3ccc(Br)cc3)C(=O)N=C2S1	11	1	nt	nt	nt	nt
COc1cc(CN2CCCC(C(=O)c3ccc4c5c(cccc35)CC4)C2)cc(OC)c1O (configuration not stated)	15	1	23	36	12	5
SMILES	NALP1 yeast inh	V-ATPase pH	TIM10 inh	tim23-1 inh	tim10-1 inh	NALP3 yeast inh
N#CCCN1CCN(C(=O)c2c(N)no[n+]2[O-])CC1	9	-2	-3	13	-7	3
O=C(c1ccc2c3n(nc2c1)-c1ccc(Cl)cc1CO3)N1CCOCC1	-5	-2	-3	-1	14	16
Cc1nonc1NC(=O)CSc1nnc(-c2ccoc2C)n1-c1cccc(Cl)c1	44*	4	18	14	18	1
CC1=C[C@H](C)[C@H](c2c(F)cccc2Cl)CC1=O	12	-4	-2	7	-19	9
O=C1S/C(=C\c2ccc(O)c([N+](=O)[O-])c2)C(=O)N1c1ccccc1Cl	28*	-2	-5	48	15	24
CC(=O)NNC(=O)c1csc(-c2csc(C)n2)n1	-6	-6	6	-15	-8	-3
Cc1cccc(N2C(=O)/C(=C/c3ccccn3)SC2=S)c1	21	0	-13	5	-11	16
Cc1ccc(C2CC(c3cccs3)=NN2C(=O)c2ccco2)o1 (configuration not stated)	-6	-2	22	43	24	5
Cc1oc(-c2cc3c(cc2Cl)OCO3)nc1CN1CCCC(C(=O)N2CCOCC2)C1 (configuration not stated)	7	16*	-5	10	-10	26
CCOc1ccccc1NC(=S)NC(=O)C1CC1	26*	-6	20	50	27	9
CCCCc1nnc(NC(=O)c2ccc3[nH]c(=O)c(=O)[nH]c3c2)s1	6	-8	-3	-2	-10	13
CN1/C(=C\C(=O)c2ccccc2Cl)c2ccccc2CC1(C)C	22	2	28	44	36	27
CCCOc1ccc(/C(O)=C2/C(=O)C(=O)N(CCOC)C2c2cccnc2)cc1 (configuration not stated)	31*	nt	-13	-5	-8	11
O=C(CCCn1c(=O)[nH]c2cc(Cl)ccc2c1=O)NCCCN1CCN(c2ccc(F)cc2)CC1	18	-2	6	15	14	14
Cc1c(CCOC(=O)CC23CC4CC(CC(C4)C2)C3)sc[n+]1CC(=O)c1ccccc1	35*	0	3	16	5	-4
CC1(C)CC2(CCCN3C(=O)CSC32)CCS1 (configuration not stated)	38*	0	-14	0	-5	10
CCOC(=O)c1ccc(NS(=O)(=O)c2ccc3c(c2)NC(=O)CCS3)cc1	8	0	-5	2	10	10
CN(C)CCCN(C(=O)c1ccc(S(=O)(=O)N2CCc3ccccc3C2)cc1)c1nc2c(F)cccc2s1	14	8	18	4	35	6
Cc1cc(N2CCOCC2)nc(-c2ccccc2O)n1	18	60*	17	26	31	5
N#CC(C#N)=C(N)Nc1cccc(Cl)c1	-29	1	-3	-16	-15	14
COc1cc(C=Nc2cccc(C)c2)c(O)c([N+](=O)[O-])c1	49*	1	23	36	10	7
COc1ccc2sc(N(CCCN(C)C)C(=O)c3ccc(S(=O)(=O)N4CCc5ccccc5C4)cc3)nc2c1	nt	-4	15	10	30	33
CCC(=O)N1c2ccc(S(=O)(=O)N3CCN(C)CC3)cc2CC1C (configuration not stated)	34*	0	4	8	-11	3
Cc1ccc(OCC(=O)N(c2ccccn2)C2CCCCC2)c(C)c1	44*	-6	14	36	31	9
